Test results reported in PubChem BioAssay (NCI).
Compounds without any hit were thinned out: in the full panel of roughly 79,000, 15% have a hit. Values without a mark were called inactive. Calls of active or inactive are those of the source. Rule as the data show it: active = growth inhibition above about 70%; inactive = the rest.

Tests used:
[1] = NCI Yeast Anticancer Drug Screen. Data for the rad50 strain (AID 155);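 also: 0% = growth of vehicle-only cultures of the same strain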; conditions: S. cerevisiae rad50 strain growth inhibition, stronger effect = higher value
How it was run: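 Vehicle-treated cultures provide the reference for the growth inhibition reported for compound-exposed, repair-deficient yeast.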

[2] = NCI Yeast Anticancer Drug Screen. Data for the mec2-1 strain (AID 157); conditions: S. cerevisiae mec2-1 strain, stronger effect = higher value
How it was run: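 mec2-1 yeast strain, carrying an alteration in DNA damage repair or cell cycle control, was exposed to compounds; growth inhibition was measured relative to vehicle-treated controls.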

[3] = NCI Yeast Anticancer Drug Screen. Data for the sgs1 mgt1 strain (AID 161);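 also: 0% = growth of cultures given vehicle only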; conditions: S. cerevisiae sgs1 mgt1 strain, stronger effect = higher value
How it was run: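 Compounds are added to genetically altered yeast, and growth is compared with cultures given vehicle alone to give percent inhibition.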

[4] = NCI Yeast Anticancer Drug Screen. Data for the cln2 rad14 strain (AID 165);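 also: 0% = growth equal to vehicle treated cultures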; conditions: S. cerevisiae cln2 rad14 strain, stronger effect = higher value
How it was run: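 Yeast carrying cln2 and rad14 alterations (cell cycle control and DNA damage repair) were exposed to compounds. Growth inhibition was measured against vehicle-treated controls.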

[5] = NCI Yeast Anticancer Drug Screen. Data for the bub3 strain (AID 167); conditions: S. cerevisiae bub3 mutant strain, stronger effect = higher value
How it was run: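 Mutant yeast screening strain plus compound; vehicle-treated cultures serve as the 0% inhibition reference.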

[6] = NCI Yeast Anticancer Drug Screen. Data for the mlh1 rad18 strain (AID 175); conditions: S. cerevisiae mlh1 rad18 strain growth inhibition, stronger effect = higher value
How it was run: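 Growth inhibition of the yeast strain was measured after compound exposure and expressed relative to vehicle-treated controls. The strain carries defined defects in DNA damage repair.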

[7] = at 5.0 µM (retest, dose inferred, filed as 0.5)
[8] = at 50.0 µM (retest, dose inferred, filed as 5.0)

SMILES	growth inhibition [1, 7]	growth inhibition [1, 8]	growth inhibition ([1]; at 50.0 µM)	growth inhibition [2, 7]	growth inhibition [2, 8]	growth inhibition ([2]; at 50.0 µM)	growth inhibition [3, 7]	growth inhibition [3, 8]	growth inhibition ([3]; at 50.0 µM)	growth inhibition [4, 7]	growth inhibition [4, 8]	growth inhibition ([4]; at 50.0 µM)	growth inhibition [5, 7]	growth inhibition [5, 8]	growth inhibition ([5]; at 50.0 µM)	growth inhibition [6, 7]	growth inhibition [6, 8]	growth inhibition ([6]; at 50.0 µM)
O=C(Nc1ccccc1-c1nn(C(=S)Nc2ccccc2)c(=S)n(C(=S)Nc2ccccc2)c1=O)C(F)(F)F	6%	59%	47.1%	2%	87% (active)	88.1% (active)	10%	77% (active)	46.5%	7%	38%	17.2%	-41%	50%	15.4%	3%	88% (active)	81.5% (active)
CN(C)c1nc(=NCc2ccccc2)ss1	-7%	46%	66.9%	-5%	38%	54.7%	19%	77% (active)	72.5% (active)	8%	48%	36.6%	0%	76% (active)	59%	5%	82% (active)	50.1%
Cc1ccc(/C=C/C(=O)c2cc(CN(C)C)c(O)c(CN(C)C)c2)cc1	1%	5%	41.9%	0%	25%	-1.25%	-1%	11%	-9.5%	4%	-4%	55.6%	3%	8%	-3.35%	-2%	23%	1.4%
CC(C)c1ccc(S(=O)(=O)c2ccc([N+](=O)[O-])cc2[N+](=O)[O-])cc1	98% (active)	91% (active)	93.8% (active)	100% (active)	97% (active)	96.5% (active)	100% (active)	97% (active)	96.8% (active)	76% (active)	94% (active)	94.5% (active)	95% (active)	96% (active)	96.2% (active)	99% (active)	95% (active)	96.2% (active)
CCOC(=O)N1CCN(CCCOc2ccc(Cl)cc2Cc2ccccc2)CC1	29%	100% (active)	99.7% (active)	26%	100% (active)	99.7% (active)	59%	100% (active)	99.8% (active)	30%	99% (active)	99.5% (active)	89% (active)	100% (active)	99.5% (active)	24%	100% (active)	99.7% (active)
Cc1ccc(-c2c3c(cc4cc(C)ccc24)C(=O)OC3=O)cc1	12%	26%	14.8%	-2%	12%	6.85%	-1%	27%	17.9%	4%	6%	15.2%	1%	4%	15.8%	-2%	25%	32.9%
Cc1cccc2c1C1OC(=O)C3CCC=C2C31 (stereo not given)	-146%	-134%	30.4%	-49%	-55%	53.9%	-56%	-58%	12.8%	-45%	-39%	64.9%	-41%	-52%	28.1%	-107%	-101%	41.8%
C/C(=N\NC(=S)N(C)CCN(C)C(=S)N/N=C(\C)c1ccccn1)c1ccccn1	-8%	99% (active)	97.5% (active)	-5%	99% (active)	97.2% (active)	-3%	99% (active)	97.8% (active)	4%	99% (active)	95.8% (active)	-10%	99% (active)	97% (active)	20%	99% (active)	96.7% (active)
CCOC(=O)C(CCSC)C(=O)OCC	-1%	-2%	11%	2%	2%	12.8%	4%	-2%	-0.15%	1%	-1%	76.1% (active)	-3%	3%	-2.4%	-3%	-4%	2.35%
CNC(=S)N/N=C/c1nccc(-c2ccccc2)c1C	4%	93% (active)	23.8%	-2%	96% (active)	48.9%	3%	96% (active)	41.8%	-9%	94% (active)	39.1%	2%	94% (active)	-2.75%	-3%	93% (active)	74.7% (active)
